Results published in the supplement of paper PMC10849652.
The full data set covers some 7,900 targets. This sample favours those with a hit. About 0.6% of all pairs of compound and target were hits.

Tests used:
Test in all cases: log2 fold change, soluble protein after heating vs DMSO (PISA); higher = thermal stabilisation; K562 cells, 10 uM, 30 min; active = over 0.2 and 3.5 SD of the protein, either way, in both replicates (recomputed)
[1] = compound: C1=CC=C(C=C1)[C@H](COC2=CC3=C(C=C2)NC(=O)N3)NC(=O)C4=CC=CN(C4=O)CC5=CC(=C(C=C5)F)F
Method in brief: (§1)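 K562 cells at 2×10^6 cells/mL were exposed to 10 μM compound for 30 min, then aliquots were heated for 3 min across 48°C-58°C, pooled, and extracted in PBS containing 0.5% NP-40 at 4°C. The supernatant after 21,000xg for 90 min was taken as soluble protein and measured by TMTpro 16plex LC-MS/MS with channel sums equalised. Thermal stability is reported relative to control samples, with values from duplicates. Fold changes are given on a log2 scale.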

[2] = compound: CC1=C(SC2=C1C(=N[C@H](C3=NN=C(N32)C)CC(=O)N)C4=CC=C(C=C4)Cl)C
Method in brief: as §1

[3] = compound: CC1=C2C(=CC=C1)N=C(N(C2=O)C3=CC=CC=C3C)CN4C=NC5=C(N=CN=C54)N
Method in brief: as §1

[4] = compound: Cc1sc2c(c1C)C(c1ccc(Cl)cc1)=N[C@@H](CC(=O)OC(C)(C)C)c1nnc(C)n1-2
Method in brief: as §1

[5] = compound: c1ccc([C@@H]2C[C@H]2NC2CCNCC2)cc1
Method in brief: as §1

Measured: log2 fold change

H2AFX (UniProt P16104)
inactive: [1] 0.103 | [2] -0.353 | [3] -0.374 | [4] -0.043 | [5] 0.206

GNS (UniProt P15586)
Chain of UniProt P15586 (P15586 whole entry, looked up): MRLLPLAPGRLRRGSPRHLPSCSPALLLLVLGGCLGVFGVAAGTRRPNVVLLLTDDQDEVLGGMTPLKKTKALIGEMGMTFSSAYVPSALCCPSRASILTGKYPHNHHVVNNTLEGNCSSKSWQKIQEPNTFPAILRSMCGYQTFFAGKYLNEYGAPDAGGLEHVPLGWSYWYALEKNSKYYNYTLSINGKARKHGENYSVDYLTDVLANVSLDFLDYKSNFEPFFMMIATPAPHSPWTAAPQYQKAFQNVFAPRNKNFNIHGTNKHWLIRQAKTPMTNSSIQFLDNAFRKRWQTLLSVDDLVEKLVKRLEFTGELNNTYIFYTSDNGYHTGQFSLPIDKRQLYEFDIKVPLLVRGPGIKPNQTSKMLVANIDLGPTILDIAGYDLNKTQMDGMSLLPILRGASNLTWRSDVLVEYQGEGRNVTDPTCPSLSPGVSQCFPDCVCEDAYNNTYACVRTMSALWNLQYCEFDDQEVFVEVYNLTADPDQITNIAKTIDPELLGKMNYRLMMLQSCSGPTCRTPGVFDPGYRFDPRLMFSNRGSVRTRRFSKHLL
inactive: [1] 0.037 | [2] 0.011 | [3] 0.013 | [4] -0.001 | [5] 0.027

HBQ1 (UniProt P09105)
Chain of UniProt P09105 (P09105 whole entry, looked up): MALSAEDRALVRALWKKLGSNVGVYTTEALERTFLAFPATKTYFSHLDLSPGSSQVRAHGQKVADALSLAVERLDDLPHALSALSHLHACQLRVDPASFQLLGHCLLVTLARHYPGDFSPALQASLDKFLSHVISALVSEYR
inactive: [1] 0.023 | [2] 0.135 | [3] 0.092 | [4] -0.147 | [5] -0.037

GMEB1 (UniProt Q9Y692)
inactive: [1] 0.02 | [2] 0.084 | [3] -0.007 | [4] 0.024 | [5] 0.022

HMGN2 (UniProt P05204)
inactive: [1] -0.099 | [2] -0.056 | [3] -0.033 | [4] 0.021 | [5] 0.07

HEATR3 (UniProt Q7Z4Q2)
inactive: [1] -0.073 | [2] -0.014 | [3] 0.026 | [4] 0.004 | [5] -0.04

FKBP7 (UniProt Q9Y680)
inactive: [1] -0.027 | [2] 0.005 | [3] 0.091 | [4] 0.009 | [5] 0.102

GDE1 (UniProt Q9NZC3)
Chain of UniProt Q9NZC3 (Q9NZC3 whole entry, looked up): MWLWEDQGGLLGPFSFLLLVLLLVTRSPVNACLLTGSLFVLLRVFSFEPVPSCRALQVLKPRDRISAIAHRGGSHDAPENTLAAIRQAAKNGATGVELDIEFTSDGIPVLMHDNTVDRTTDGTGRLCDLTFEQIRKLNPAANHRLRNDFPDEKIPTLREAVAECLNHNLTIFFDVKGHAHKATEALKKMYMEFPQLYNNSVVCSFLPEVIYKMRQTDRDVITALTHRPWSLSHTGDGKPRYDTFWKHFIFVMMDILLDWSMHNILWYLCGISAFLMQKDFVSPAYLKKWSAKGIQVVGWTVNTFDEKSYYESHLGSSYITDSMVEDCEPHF
inactive: [1] -0.019 | [2] 0.037 | [3] 0.025 | [4] -0.078 | [5] -0.055

FIS1 (UniProt Q9Y3D6)
inactive: [1] 0.047 | [2] 0.021 | [3] 0.035 | [4] -0.081 | [5] -0.011

FKBP4 (UniProt Q02790)
Chain of UniProt Q02790 (Q02790 whole entry, looked up): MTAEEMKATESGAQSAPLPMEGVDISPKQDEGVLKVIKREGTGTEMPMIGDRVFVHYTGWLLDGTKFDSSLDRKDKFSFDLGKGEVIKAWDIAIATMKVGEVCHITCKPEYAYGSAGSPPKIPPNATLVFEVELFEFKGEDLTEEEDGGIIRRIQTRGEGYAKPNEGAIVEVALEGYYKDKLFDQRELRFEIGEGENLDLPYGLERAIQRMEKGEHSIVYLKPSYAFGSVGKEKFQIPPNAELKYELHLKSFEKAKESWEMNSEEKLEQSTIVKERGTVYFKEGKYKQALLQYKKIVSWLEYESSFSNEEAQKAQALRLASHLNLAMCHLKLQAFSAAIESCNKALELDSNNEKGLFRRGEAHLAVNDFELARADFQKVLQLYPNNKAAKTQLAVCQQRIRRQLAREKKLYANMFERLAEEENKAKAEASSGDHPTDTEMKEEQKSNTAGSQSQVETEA
inactive: [1] -0.032 | [2] 0.042 | [3] 0.037 | [4] 0.004 | [5] -0.029

HPCAL1 (UniProt P37235)
inactive: [1] 0.007 | [2] -0.011 | [3] 0.047 | [4] -0.011 | [5] 0.032

H3-3A (UniProt P84243)
inactive: [1] -0.004 | [2] 0.053 | [3] 0.154 | [4] -0.058 | [5] -0.102

GMEB2 (UniProt Q9UKD1)
Chain of UniProt Q9UKD1 (Q9UKD1 whole entry, looked up): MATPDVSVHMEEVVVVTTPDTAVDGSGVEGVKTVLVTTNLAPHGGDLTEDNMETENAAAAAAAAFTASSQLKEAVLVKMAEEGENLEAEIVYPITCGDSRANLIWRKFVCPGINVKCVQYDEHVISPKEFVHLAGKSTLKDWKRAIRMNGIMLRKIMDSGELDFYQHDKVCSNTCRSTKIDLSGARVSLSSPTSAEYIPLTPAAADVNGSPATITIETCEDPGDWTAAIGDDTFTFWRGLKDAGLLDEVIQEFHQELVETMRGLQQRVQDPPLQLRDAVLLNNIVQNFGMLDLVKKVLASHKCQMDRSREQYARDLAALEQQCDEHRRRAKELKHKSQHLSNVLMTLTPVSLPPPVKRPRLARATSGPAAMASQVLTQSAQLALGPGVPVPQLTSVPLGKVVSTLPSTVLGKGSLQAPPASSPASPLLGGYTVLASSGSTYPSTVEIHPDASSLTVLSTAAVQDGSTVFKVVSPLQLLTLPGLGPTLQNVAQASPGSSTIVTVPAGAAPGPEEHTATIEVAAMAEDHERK
inactive: [1] 0.037 | [2] 0.073 | [3] 0.068 | [4] -0.007 | [5] -0.016

FAT1 (UniProt Q14517)
inactive: [1] -0.059 | [2] -0.038 | [3] 0.126 | [4] -0.071 | [5] 0.155

GCSH (UniProt P23434)
Chain of UniProt P23434 (P23434 whole entry, looked up): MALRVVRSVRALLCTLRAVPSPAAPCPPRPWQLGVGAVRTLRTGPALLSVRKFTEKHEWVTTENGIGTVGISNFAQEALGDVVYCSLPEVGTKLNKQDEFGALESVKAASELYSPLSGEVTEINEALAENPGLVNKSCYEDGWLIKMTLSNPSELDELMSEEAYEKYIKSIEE
inactive: [1] 0.029 | [2] -0.004 | [3] -0.043 | [4] 0 | [5] 0.043

HSPA8 (UniProt E9PN89)
inactive: [1] 0 | [2] 0.094 | [3] 0.123 | [4] 0.133 | [5] 0.104

HBA1 (UniProt P69905)
Chain of UniProt P69905 (P69905 whole entry, looked up): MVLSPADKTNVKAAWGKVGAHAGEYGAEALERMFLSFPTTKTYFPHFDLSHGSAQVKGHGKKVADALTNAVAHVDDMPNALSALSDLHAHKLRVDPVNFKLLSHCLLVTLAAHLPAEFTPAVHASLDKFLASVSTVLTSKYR
inactive: [1] -0.003 | [2] 0.163 | [3] 0.005 | [4] -0.167 | [5] -0.023

GLIPR2 (UniProt Q9H4G4)
inactive: [1] -0.092 | [2] -0.091 | [3] -0.009 | [4] 0.028 | [5] -0.017

GLS isoform 3 (UniProt O94925)
Chain of UniProt O94925 (O94925 whole entry, looked up): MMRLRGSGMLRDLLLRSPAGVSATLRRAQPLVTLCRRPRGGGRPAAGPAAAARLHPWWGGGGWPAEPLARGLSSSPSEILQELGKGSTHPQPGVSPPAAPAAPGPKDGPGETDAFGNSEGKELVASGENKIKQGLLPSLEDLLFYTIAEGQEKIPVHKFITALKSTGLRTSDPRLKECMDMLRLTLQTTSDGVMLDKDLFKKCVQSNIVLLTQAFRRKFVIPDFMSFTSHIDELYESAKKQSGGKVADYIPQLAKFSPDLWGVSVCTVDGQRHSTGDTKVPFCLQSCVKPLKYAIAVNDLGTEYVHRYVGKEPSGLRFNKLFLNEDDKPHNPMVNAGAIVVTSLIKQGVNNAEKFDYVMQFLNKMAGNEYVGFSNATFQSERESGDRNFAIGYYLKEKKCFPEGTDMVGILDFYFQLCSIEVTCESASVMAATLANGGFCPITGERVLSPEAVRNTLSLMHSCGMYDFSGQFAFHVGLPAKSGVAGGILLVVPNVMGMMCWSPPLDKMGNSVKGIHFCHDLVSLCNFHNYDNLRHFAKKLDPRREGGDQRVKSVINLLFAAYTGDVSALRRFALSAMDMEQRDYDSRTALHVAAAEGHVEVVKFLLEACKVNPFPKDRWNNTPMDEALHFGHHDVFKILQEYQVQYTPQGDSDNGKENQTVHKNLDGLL
inactive: [1] -0.077 | [2] 0.204 | [3] 0.024 | [4] -0.168 | [5] 0.067

GINS2 (UniProt Q9Y248)
Chain of UniProt Q9Y248 (Q9Y248 whole entry, looked up): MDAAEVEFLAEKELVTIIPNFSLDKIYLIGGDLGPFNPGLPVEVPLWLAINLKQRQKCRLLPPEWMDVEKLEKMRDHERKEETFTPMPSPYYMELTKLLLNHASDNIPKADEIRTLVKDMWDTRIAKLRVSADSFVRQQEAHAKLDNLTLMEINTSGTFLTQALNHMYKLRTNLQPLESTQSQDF
inactive: [1] -0.011 | [2] 0.102 | [3] 0.115 | [4] -0.033 | [5] -0.026

GALK1 isoform 2 (UniProt P51570)
Chain of UniProt P51570 (P51570 whole entry, looked up): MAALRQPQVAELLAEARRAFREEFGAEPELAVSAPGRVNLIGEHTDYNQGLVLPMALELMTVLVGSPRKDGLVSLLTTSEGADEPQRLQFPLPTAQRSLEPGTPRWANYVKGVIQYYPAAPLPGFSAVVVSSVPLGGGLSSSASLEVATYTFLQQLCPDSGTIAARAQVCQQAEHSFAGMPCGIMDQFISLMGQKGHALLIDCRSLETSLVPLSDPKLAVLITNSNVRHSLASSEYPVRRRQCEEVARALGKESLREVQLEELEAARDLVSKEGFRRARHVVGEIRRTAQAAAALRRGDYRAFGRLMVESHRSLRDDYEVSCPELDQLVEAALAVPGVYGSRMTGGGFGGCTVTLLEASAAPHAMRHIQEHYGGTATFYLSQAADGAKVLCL
inactive: [1] -0.02 | [2] 0.016 | [3] -0.065 | [4] -0.024 | [5] -0.007

FECH isoform 2 (UniProt P22830)
Chain of UniProt P22830 (P22830 whole entry, looked up): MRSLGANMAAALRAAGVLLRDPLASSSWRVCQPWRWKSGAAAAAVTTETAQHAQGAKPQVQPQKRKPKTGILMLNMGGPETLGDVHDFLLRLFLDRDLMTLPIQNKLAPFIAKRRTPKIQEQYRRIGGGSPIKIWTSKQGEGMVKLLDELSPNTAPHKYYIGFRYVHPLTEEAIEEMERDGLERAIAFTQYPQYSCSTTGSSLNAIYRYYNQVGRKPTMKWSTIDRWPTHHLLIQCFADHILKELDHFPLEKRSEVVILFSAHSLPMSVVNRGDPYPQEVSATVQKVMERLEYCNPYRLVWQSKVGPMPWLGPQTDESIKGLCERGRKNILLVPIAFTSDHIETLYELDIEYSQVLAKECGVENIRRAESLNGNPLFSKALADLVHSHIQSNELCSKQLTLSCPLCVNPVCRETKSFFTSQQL
inactive: [1] 0.008 | [2] 0.03 | [3] 0.023 | [4] -0.07 | [5] -0.08

IFT80 isoform 3 (UniProt Q9P2H3)
inactive: [1] -0.011 | [2] 0.052 | [3] 0.083 | [4] -0.036 | [5] -0.027

HIKESHI (UniProt Q53FT3)
inactive: [1] 0.014 | [2] 0.12 | [3] 0.149 | [4] -0.091 | [5] -0.027

GTF2A2 (UniProt P52657)
Chain of UniProt P52657 (P52657 whole entry, looked up): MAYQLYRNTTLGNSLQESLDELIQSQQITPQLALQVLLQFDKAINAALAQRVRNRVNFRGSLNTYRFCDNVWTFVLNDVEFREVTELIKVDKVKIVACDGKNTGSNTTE
inactive: [1] 0.003 | [2] 0.057 | [3] 0.092 | [4] -0.064 | [5] -0.017

GCDH (UniProt Q92947)
inactive: [1] 0.021 | [2] 0.012 | [3] 0.036 | [4] -0.043 | [5] -0.019

GSTM4 (UniProt Q03013)
Chain of UniProt Q03013 (Q03013 whole entry, looked up): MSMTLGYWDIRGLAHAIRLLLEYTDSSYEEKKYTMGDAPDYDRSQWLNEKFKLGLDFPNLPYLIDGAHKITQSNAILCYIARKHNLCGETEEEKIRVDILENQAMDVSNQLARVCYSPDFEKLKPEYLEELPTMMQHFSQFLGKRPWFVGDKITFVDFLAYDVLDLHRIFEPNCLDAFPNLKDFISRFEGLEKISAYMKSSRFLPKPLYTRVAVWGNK
inactive: [1] 0.064 | [2] 0.063 | [3] -0.114 | [4] -0.027 | [5] 0.03

GLCCI1 (UniProt Q86VQ1)
Chain of UniProt Q86VQ1 (Q86VQ1 whole entry, looked up): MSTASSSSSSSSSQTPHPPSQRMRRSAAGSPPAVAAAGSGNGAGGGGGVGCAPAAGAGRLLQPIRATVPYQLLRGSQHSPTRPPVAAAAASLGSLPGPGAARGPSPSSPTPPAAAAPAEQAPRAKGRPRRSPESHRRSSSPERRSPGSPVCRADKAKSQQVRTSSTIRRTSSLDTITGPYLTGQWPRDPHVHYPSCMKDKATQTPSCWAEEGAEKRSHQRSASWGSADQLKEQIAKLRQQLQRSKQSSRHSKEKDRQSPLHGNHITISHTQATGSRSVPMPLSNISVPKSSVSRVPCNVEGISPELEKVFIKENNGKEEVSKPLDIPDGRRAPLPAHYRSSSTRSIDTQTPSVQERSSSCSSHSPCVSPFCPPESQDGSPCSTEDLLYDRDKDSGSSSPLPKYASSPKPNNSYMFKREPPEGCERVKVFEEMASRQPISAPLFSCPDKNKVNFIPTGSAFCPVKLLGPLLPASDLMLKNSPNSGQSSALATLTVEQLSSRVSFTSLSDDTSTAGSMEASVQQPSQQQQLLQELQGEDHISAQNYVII
inactive: [1] -0.088 | [2] -0.041 | [3] 0.137 | [4] 0.013 | [5] -0.075

HEATR5B (UniProt Q9P2D3)
inactive: [1] -0.029 | [2] -0.015 | [3] 0.052 | [4] -0.071 | [5] 0.016

FIBP (UniProt O43427)
inactive: [1] 0.091 | [2] 0.152 | [3] 0.042 | [4] -0.105 | [5] -0.011
